The list is not random: actives were taken first. Their share in the collection is about 4.4%.
D1 ag: activates the human D1 dopamine receptor; activation, % at 2 µM; 360,000 tested, 1% active; HEK293 T-REx D1 cells, calcium flux, agonist mode; P21728
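Inducible HEK293 T-REx D1 cells, force-coupled to calcium signalling, were plated at 4000 cells/well with tetracycline and held overnight at 30 C. After no-wash calcium dye loading, compound-evoked calcium rise over 180 s flagged agonists.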
D1 potentiator: human D1 dopamine receptor positive modulation | 360,000 tested, 0.036% active | potentiation, % at 10 µM | P21728 | AID 504651 | HEK293 TREx D1 cells, calcium flux, dopamine EC20 potentiation; in the data active = potentiation above about 30%
TRHR enhancer: TRH receptor (human) allosteric enhancement; TRHR cells, fluo-8 calcium fluorescence, EC20 TRH enhancement; 360,000 tested, 0.66% active; enhancement, % at 2 µM; P34981; in the data active = enhancement above about 30%
Target sequence (P34981 whole entry, looked up): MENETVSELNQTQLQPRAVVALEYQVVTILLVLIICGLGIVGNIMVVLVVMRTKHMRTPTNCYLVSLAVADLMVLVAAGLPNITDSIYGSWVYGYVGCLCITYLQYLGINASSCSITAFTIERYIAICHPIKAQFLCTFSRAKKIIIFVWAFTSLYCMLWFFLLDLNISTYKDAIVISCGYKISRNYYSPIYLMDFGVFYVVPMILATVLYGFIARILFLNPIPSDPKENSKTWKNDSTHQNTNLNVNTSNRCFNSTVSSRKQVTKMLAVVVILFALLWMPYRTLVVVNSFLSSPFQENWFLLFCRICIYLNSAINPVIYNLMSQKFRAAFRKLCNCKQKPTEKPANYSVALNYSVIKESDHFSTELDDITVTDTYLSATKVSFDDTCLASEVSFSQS
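TRHR-expressing cells loaded with fluo-8 calcium dye were read kinetically (ex 480/em 530) during compound addition, then stimulated with an EC20 of TRH (10 nM final). Enhancement of the Gq-mediated intracellular calcium response was scored.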
TRHR ag: activates the human TRH receptor; P34981; TRHR cells, calcium flux fluo-8, FDSS agonist mode; activation, % at 2 µM; 360,000 tested, 0.18% active
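Read-out: compound-evoked intracellular calcium rise in TRHR cells, fluo-8 dye, kinetic FDSS fluorescence at 1 s/cycle following a 10-cycle baseline. Cells cultured overnight before dye loading (30 min–1.5 h, RT).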
USP1 inh: inhibitors of human USP1/UAF1 deubiquitinase; O94782; recombinant USP1/UAF1, Ub-Rhodamine cleavage fluorescence; Potency, µM (top dose mostly 57.1 µM), hits mostly inhibitors; 390,000 tested, 0.23% active; AID 743255; active = well fitted inhibition curve with a large enough effect; inconclusive = small, poorly fitted or top-dose-only effect; inactive = no such curve, though single readings can be large or run the other way; also: nearly all actives have a fitted effect of over 60% in size
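In this screen, compounds sit with the deubiquitinase complex (1nM) for 15 min at room temperature before Ub-Rho is added at 150nM final. Fluorescence rise is then followed for 6 reads every 60 seconds.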
D1 antag: blocks dopamine activation of the human D1 receptor | HEK293 TREx D1 cells, calcium flux, dopamine EC80; hits give low values | activity change, negative = inhibition, % at 10 µM | 360,000 tested, 3.2% active; in the data active = activity change below about -30%
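Compound effects on dopamine-evoked calcium signalling were measured in tetracycline-induced HEK293 Trex D1 cells. Dopamine at EC80 followed a 180 s compound pre-read, and fluorescence was tracked kinetically for 180 s more.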
Hits are given with their value; – = inactive; ? = inconclusive; · = not tested or not shown. Rule as the data show it, unless noted: active = activation above about 30%; inactive = the rest.

SMILES | D1 ag | D1 potentiator | TRHR enhancer | TRHR ag | USP1 inh | D1 antag
O=C(Nc1ccccc1F)c1ccc(-c2ccccc2)s1 | – | – | – | – | – | –
Cc1ccc(NC(=O)NC(=O)c2cnccc2C(F)(F)F)c(C)c1 | – | – | – | – | – | –
CN1CCN(CCCNC(=O)c2cc3c(=O)n(C)c4ccccc4c3s2)CC1 | – | – | – | – | – | –
COc1ccc(OC)c(NC(=O)COC(=O)/C=C/c2ccc(Cl)cc2)c1 | – | – | – | – | – | -33
COc1ccc(C(=O)N(Cc2ccccc2)c2cccc(C)c2)cc1 | – | – | – | – | – | –
CCc1ccc(/C=C2/SC(=S)N(CCC(=O)Nc3cccc(C(=O)O)c3)C2=O)cc1 | 67.8 | – | – | – | – | –
COc1ccc2oc(=O)c(C(=O)NCc3ccc(C)cc3)cc2c1 | – | – | – | – | – | -37.3
Cc1cc(C)c(NC(=O)CSc2nc3c([nH]c4ccccc43)c(=O)n2C)c(C)c1 | – | – | – | – | – | –
O=C1C(Nc2ccccc2)=C/C(=N/S(=O)(=O)c2cccs2)c2ccccc21 | – | – | – | – | 2.5µM | –
CN=C1S/C(=C\c2cc(C)n(-c3ccccc3F)c2C)C(=O)N1C | – | – | – | – | – | -43
COc1ccc(NC(=O)c2c(C)oc3ccc(O)c(CN4CCCCCC4)c23)cc1Cl | – | – | – | – | – | –
Cc1cccc(NC(=O)CSc2nc3[nH]c(=O)cc(O)c3s2)c1 | – | – | – | – | – | -31.7
CCOc1ccc(NC(=O)CCCc2nnc3n(C)c(=O)c4sccc4n23)cc1 | – | – | – | – | – | –
Fc1ccccc1OCCn1c(=S)[nH]c2ccccc21 | – | – | 37 | – | – | –
Cc1cccc(C(=O)NCC(=O)N2CCN(S(=O)(=O)/C=C/c3ccccc3)CC2)c1 | – | – | – | – | – | -42.8
Cn1c(CO)c(-c2ccccc2)c2cc([N+](=O)[O-])ccc21 | – | – | – | – | – | –
COc1ccccc1CN1CCC(CNS(=O)(=O)c2cc(-c3cc(C)no3)ccc2C)CC1 | 40 | – | – | – | – | –
COc1ccc(-c2cc(C(=O)Nc3cc(OC)cc(C(=O)Nc4cccc(C(F)(F)F)c4)c3)[nH]n2)cc1 | – | – | – | – | – | -31
O=C(C=Cc1ccc2c(c1)OCO2)c1ccccc1 | · | · | · | · | – | ·
COc1ccccc1NC(=O)C(=O)N/N=C(\C)CC(=O)Nc1ccccn1 | – | – | – | – | – | -35
CN1CCN(S(=O)(=O)c2ccc(NC(=S)NC(=O)C3CCCC3)cc2)CC1 | – | – | – | – | – | -45.0
O=C(O)c1ccccc1-c1nc2ccccc2c(=O)[nH]1 | – | – | – | – | – | -40
COc1cccc(CNC(=O)Cn2c(=O)oc3cc(S(=O)(=O)N4CCC(C)CC4)ccc32)c1 | – | – | – | – | – | –
CC(C)Oc1ccc(/C=C/C(=O)NCC2COc3ccccc3O2)cc1 (configuration not stated) | – | – | – | – | – | -91
Cc1ccccc1C(=O)N1N=C(c2ccc(NS(C)(=O)=O)cc2)CC1c1cccs1 (configuration not stated) | – | – | – | – | – | –
SMILES | D1 ag | D1 potentiator | TRHR enhancer | TRHR ag | USP1 inh | D1 antag
CC(C)CC(=O)NC(Nc1ccc([N+](=O)[O-])cc1)C(Cl)(Cl)Cl (configuration not stated) | – | – | – | – | – | -40
Brc1ccc(-c2csc(Nc3nc(-c4ccc(Br)cc4)cs3)n2)cc1 | – | – | – | – | – | -30
CCn1cc(Cl)c(C(=O)Nc2cccc(C(F)(F)F)c2)n1 | – | – | – | – | – | -36
CCN(c1ccccc1)S(=O)(=O)c1ccc(OC)c(NC(=O)CNCCc2ccccc2)c1 | – | – | – | – | – | -33
CCN(CC)C(=O)c1ccc(-c2nnc(Nc3ccc(C(=O)N(C)C)cc3)c3ccccc23)cc1 | – | – | – | – | – | -92.0
COc1ccc2oc(C(=O)OCC(=O)Nc3ccc(OC)c(S(N)(=O)=O)c3)c(C)c2c1 | – | – | – | – | – | –
Nc1nc(-c2ccc(Br)cc2)cs1 | – | – | – | – | – | –
CC(=O)N1CCC(N(Cc2ccco2)C(=O)Nc2ccc(Br)cc2F)CC1 | – | – | 41 | – | – | –
O=C(N/N=C/c1ccco1)c1cc(-c2ccc(Cl)s2)[nH]n1 | – | – | – | – | – | -43
COc1ccc(F)cc1C(=O)C1CCCN(Cc2cn(C)c3ccccc23)C1 (configuration not stated) | – | – | – | – | – | –
O=[S+]([O-])(c1ccc2c(c1)OCCO2)N1CCN([S+](=O)([O-])c2ccc(F)cc2Cl)CC1 | – | – | – | – | · | –
C/C(=N/NC(=O)Nc1ccccc1)c1ccc(C)cc1 | – | – | 33 | – | – | –
O=C1COc2ccc(-c3cc(-c4ccc(Cl)cc4)c4c(n3)-c3ccccc3OC4)cc2N1 | – | – | – | – | – | –
COc1ccc(CCNC(=O)CCn2c(=O)c3ccccc3n(Cc3cc(C)ccc3C)c2=O)cc1OC | – | – | – | – | – | –
CCCCCCCC1CC(CSc2ncn[nH]2)OC1=O (configuration not stated) | – | – | – | – | – | –
O=C(CCC(=O)c1ccc(F)cc1)Nc1cc(Cl)cc(Cl)c1 | – | – | – | – | – | -41
O=C(O)COc1ccc(-c2nnn(CC(=O)O)n2)cc1 | – | – | – | – | – | -36
CC1CN(C(=O)CCC(=O)NCc2ccc(Cl)cc2)c2ccccc2O1 (configuration not stated) | – | – | – | – | – | -83
Cn1c(=O)n(C)c2cc(N3CCOCC3)c(NS(=O)(=O)c3cccc(C#N)c3)cc21 | – | – | – | – | – | –
CCc1ccc(-n2c(=O)c3cccnc3n2CC(=O)Nc2cc(F)ccc2F)cc1 | – | – | – | – | – | –
Cc1cc(Br)cc2c1N(Cc1ccccc1OC(C)C)C(=O)C2=O | – | – | – | – | – | -51
C/C(=N\NC(=O)Nc1ccccc1)c1ccc2ccccc2c1 | – | – | – | – | – | –
Cc1[nH]c2ccccc2c1C(O)CN1CCN(c2cccc(C(F)(F)F)c2)CC1 (configuration not stated) | 31 | – | – | – | – | -59
C(=N\n1cnnc1)/c1nc2ccccc2[nH]1 | – | – | – | – | – | -34
COc1ccc(OCC(=O)OCC(=O)NC2CC2)cc1 | – | – | – | – | – | –
O=S(=O)(c1ccccc1)N1CCN(Cc2nnc(-c3ccccc3)o2)CC1 | · | · | · | · | – | ·
CCC(=O)c1c[nH]c(C(=O)NCc2cccs2)c1 | – | – | – | – | – | –
Cc1cc(C)n(Cc2ccccc2Cl)n1 | – | – | – | – | – | -47

Compound activity: PubChem BioAssay, National Center for Advancing Translational Sciences (NCATS)
